Sfp inh: qHTS Assay for Inhibitors of Bacillus subtilis Sfp phosphopantetheinyl transferase (PPTase); AID 1490, 2009; Potency, µM, for the others: largest response in the series, negative = inhibition, actives largely listed as inhibitors; Biochemical Sfp PPTase activity, qHTS; 310,000 compounds, 3.5% hits; 4'-phosphopantetheinyl transferase ffp (Bacillus subtilis), Q9F4F7;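 further: the enzyme is Sfp with the accession as filed and its product quenches rhodamine fluorescence; potency means the concentration at half of the fitted maximal effect; 0% = enzyme reaction without inhibitor and -100% = no enzyme wells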
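Step 1, compound plus 15 nM Sfp-PPTase, 15 min, room temperature. Step 2, add rhodamine-CoA (5 uM) and BHQ-2-YbbR (12.5 uM). Step 3, read 525/598 nm fluorescence at 0 and 30 min.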
Coupling enz: qHTS Assay for Inhibitors of Fructose-1,6-bisphosphate Aldolase from Giardia Lamblia: Coupling assay counterscreen; coupling enzyme system counterscreen, AmpLite Red fluorescence; activity change, negative = inhibition, % at 58.2 µM, hits read low; 290,000 compounds, 0.67% hits; AID 2472, 2010; in the data active means activity change below about -30%
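Counterscreen of the coupled detection system alone, without aldolase: glyceraldehyde-3-phosphate coupling enzymes plus AmpLite Red readout. Compounds at 57.5 uM final, 10 min RT preincubation, 20 min RT reaction, fluorescence 525/598 nm.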
Giardia killer: Small Molecules that selectively kill Giardia lamblia: qHTS | Giardia lamblia trophozoite viability | activity change, % at 7.66 µM, hits read low | 340,000 compounds, 0.15% hits; in the data active means activity change below about -80%; inconclusive means between about -30% and that limit;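 further: parasites exposed to compound for two days anaerobically before the ATP read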
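Trophozoites 100 cells/well + cpd; 48 hrs, 37 deg C, anaerobic. ATPLite 1-Step added, 15-30 min RT, luminescence read (ATP-based viability).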
ELG1 repair inh: qHTS screen for small molecules that inhibit ELG1-dependent DNA repair in human embryonic kidney (HEK293T) cells expressing luciferase-tagged ELG1 | 330,000 compounds, 2.3% hits | AID 504467, 2011 | Potency, µM (series often up to 46.1 µM), inactives show at the highest dose activity change, negative = inhibition, hits mostly inhibitors | HEK293T ELG1-luciferase reporter, luminescence, 16 h; DNA damage induced by 5-fluorouridine; further: potency means the concentration at half of the fitted maximal effect; nearly all actives have a fitted effect of over 55% in size
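DMSO vehicle served as the neutral condition. Each well held 2,000 cells given 5-fluorouridine plus compound; after 16 hr at 37 °C/5% CO2, ONE-Glo was added and luciferase measured 30 min later.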
* hit, by the source's call; u = inconclusive; x = no result shown; ! = a repeat was not active. This is a sample that favours compounds with a hit; in the whole collection about 5.5% have one here. Unless noted, the call rests on the fitted dose curve; in most records, active means well fitted curve in the direction sought with a large enough effect; inconclusive means small, poorly fitted or top-dose-only effect, or another doubt; inactive means no such curve, though single readings can be large; an effect the other way counts as inactive or inconclusive. Unless noted, on the % scale 0 is the no-effect control and ±100 the full control effect.

SMILES | Sfp inh | Coupling enz | Giardia killer | ELG1 repair inh
CCN(C(=O)CCS(=O)(=O)c1cccc2nonc12)c1ccc(F)cc1 | 3% | 2 | 3 | 8%
O=C(NCCN1C(=O)S/C(=C\c2ccccc2)C1=O)c1cc(S(=O)(=O)N2CCOCC2)c(Cl)cc1Cl | -7% | -5 | -5 | 15µM*
COc1cc(/C=N/Nc2nc(Nc3ccccc3)nc(-n3nc(C)cc3C)n2)cc(OC)c1OC | 0% | 1 | 16 | 1.8µM*
c1ccc(-c2nc(N3CCCC3)nc3ccccc23)cc1 | 40µM* | 9 | -7 | 2%
COc1ccc(CNC(=O)C[C@H]2C[C@H](C(=O)N3CCCCC3)[C@@]3(C)c4[nH]c5cc(-c6ccco6)ccc5c4CCN3C2=O)cc1OC | x | x | 3 | 21µM*
CCOC(=O)NNC(=O)CCn1c2c(c3ccccc31)CCCC2 | 16% | -5 | 12 | 18µM*
Cc1ccc(-c2nn3c(C)nnc3c3ccccc23)cc1S(=O)(=O)N1CCN(CCO)CC1 | 19% | 5 | 1 | u
CCCCC1=CC2=C(c3ccco3)C(=O)C(C)(OC(=O)c3ccc(OC)cc3)C(=O)C2=CN1Cc1ccccc1 (stereo not given) | 45µM*! | -5 | -5 | 0%
CCSc1nnc(-c2cccnc2)n1Cc1ccco1 | 40µM* | -2 | -10 | 3%
Cc1cc(NCCC(C)C)n2nc(C)c(-c3ccccc3)c2n1 | 56µM* | -5 | -6 | u
COc1ccc(OC)c(CCNC(=O)CSc2ccsc2[N+](=O)[O-])c1 | 5% | -2 | u | 4%
COc1nc(N/N=C/c2ccc(-c3cccc([N+](=O)[O-])c3)o2)nc(N2CCOCC2)n1 | -2% | 2 | x | 2.3µM*
COc1ccc(C(=O)NCCC(=O)N2CCC3(CC2)NCCc2[nH]cnc23)cc1 | 20% | x | 0 | 16%
COc1ccc(CN2CCNC(=O)C2CC(=O)N2CCCCO2)cc1OC (stereo not given) | 2% | -30* | u | 0%
COc1cccc(Nc2ccc(N3CCCCC3)cc2)c1OC | x | x | -16 | u
S=c1[nH]nc(COc2ccc(Cl)cc2Cl)n1-c1ccccc1 | 11% | 5 | -5 | -11%
CCC(C)NC(=O)CN1C(=O)c2cccc3cccc1c23 (stereo not given) | 4% | 1 | -2 | 2%
CN(Cc1ccc(-n2cccn2)cc1)C(=O)c1cnn2c1NC(c1ccco1)CC2C(F)(F)F (stereo not given) | 20µM* | -5 | -2 | 10µM*
CS(=O)(=O)c1ccc2nc(NC(=O)C3CC(=O)N(c4ccccc4)C3)sc2c1 (stereo not given) | -5% | 3 | -12 | -5%
COc1ccccc1-c1cc(C(=O)N2CCc3ccccc3C2)c2ccccc2n1 | -7% | 3 | x | 13µM*
CC1(C)CC(=O)C2=C(C1)Nc1cc(Cl)ccc1S2 | -2% | -10 | -3 | 23µM*
Cc1ccccc1OCC(=O)NCC(=O)OCc1ccc2ccccc2c1 | x | x | 9 | x
N[C@@H](CO)C(=O)O | 63µM*! | 1 | x | x
Oc1ccc(C=Nc2ccc3ncccc3c2)c(O)c1 | u | -52* | x | -3%
COc1cccc(C(=O)NCC(=O)N2CCC3(CC2)NCCc2[nH]cnc23)c1OC | -8% | x | -7 | u
SMILES | Sfp inh | Coupling enz | Giardia killer | ELG1 repair inh
O=C(NC1CCCC1)C(c1ccncc1)N(Cc1ccccc1)C(=O)c1ccc(-c2ccccc2)[nH]1 (stereo not given) | 18µM* | -6 | -17 | -20%
O=C(CCCC(=O)Nc1cccc(Br)c1)N/N=C/c1cc([N+](=O)[O-])ccc1O | 23% | 2 | 1 | 15µM*
CCc1ccc(S(=O)(=O)/N=C2\C=C(Nc3cccc(C(=O)O)c3)C(=O)c3ccccc32)cc1 | -18% | -44* | 3 | u
Cc1ccccc1OCC(=O)Nc1ccccc1C(=O)NC1CC1 | x | x | 7 | 5.2µM*
O=C1N[C@@H](c2ccccc2)COC(=O)[C@H](Cc2ccc(F)cc2)CC/C=C/C[C@H]1CC(=O)N(CCO)Cc1ccccc1 | x | x | -14 | u
COC(=O)CCC(=O)NC(=S)Nc1sc(C)c(C)c1C(N)=O | -23% | 1 | -22 | 0%
COc1ccc(S(=O)(=O)NCC(=O)N(CC(=O)NCc2ccco2)C2CCCC2)cc1 | 13% | 1 | -8 | 3%
NC(=O)C1CCN(C2=C(NS(=O)(=O)c3ccc(Cl)cc3)C(=O)c3ccccc3C2=O)CC1 | -15% | -30* | 5 | u
CC(C)(C)N=C1NN=C(c2ccc(Cl)cc2)CS1 | 1% | 2 | -7 | u
O=C(NC(=S)Nc1ccc(N2CCOCC2)cc1)c1cccc([N+](=O)[O-])c1 | -19% | 3 | -6 | -9%
O=C(c1ccc(N2CCN(C(=O)c3ccc(F)cc3F)CC2)cc1)c1cccc(F)c1 | -2% | x | 21 | 15µM*
COc1ccc(S(=O)(=O)N2CCOCC2)cc1C(=O)N(C)CCOc1ccc(Cl)cc1 | x | x | -7 | u
CCC(=O)Nc1cccc(-c2nc3ncccc3o2)c1C | 10% | 6 | -24 | 3%
COc1cccc(/C=C/C(=C2/C(=O)N(c3ccccc3)N=C2C)c2ccc(Br)cc2)c1OC | 9% | -3 | -19 | -1%
Cc1ccc(CN2CCc3c(OCC(=O)Nc4cccc(C)c4C)cccc3C2=O)cc1 | -13% | -6 | x | u
Nc1cn(C2OC(CO)C(O)C2O)c(=O)[nH]c1=O (stereo not given) | -1% | 0 | -7 | 0%
COc1cc(C2CC(=O)Oc3ccc(O)cc32)cc(OC)c1OC (stereo not given) | 50µM* | -3 | x | x
CN(c1ccccc1)S(=O)(=O)c1ccc(Cl)c(C(=O)NCc2ccco2)c1 | x | x | -12 | -27%
CCCCNS(=O)(=O)c1ccc2nc(SCC(N)=O)[nH]c2c1 | 25% | 0 | 20 | 0%
CCOc1ccccc1CNC(=O)C1CCN(C(=O)c2sccc2-n2cccc2)CC1 | 3% | 5 | -17 | 13µM*
CN1CCC(N(C)C(=O)COc2ccccc2Cl)CC1 | x | x | -16 | 17%
O=C(O)c1cccc(NC2=C(n3nnc4ccccc43)C(=O)c3ccccc3C2=O)c1 | -1% | -32* | 25 | u
[O-][n+]1c2ccccc2c2n1CCN=C2c1ccc(Cl)cc1 | x | x | -84* | 20%
Cc1ccccc1-c1nnc(SCC(=O)N(C)C2CCS(=O)(=O)C2)n1C (stereo not given) | x | x | -28 | 0%
CC(OC(=O)Cn1[nH]c(=O)c2ccccc2c1=O)C(=O)Nc1cccc(Cl)c1 (stereo not given) | x | x | 0 | 19%
Cc1ccc(-c2noc(C3CCCN(S(=O)(=O)c4ccc5ccccc5c4)C3)n2)o1 (stereo not given) | -18% | -2 | 9 | -14%
COc1ccc(CCNC2=C(Cl)C(=O)N(CCc3ccc(OC)c(OC)c3)C2=O)cc1OC | -16% | -1 | -2 | 13µM*
